# Assays:
# Conditions in all cases: Compound concentration 20.0 uM
# [1] = biological target: Tyrosine-protein kinase ABL1 (Homo sapiens) (UniProt P00519)
# [2] = biological target: Bromodomain-containing protein 4 (Homo sapiens) (UniProt O60885)
# [3] = biological target: Cyclin-dependent kinase 2 (Homo sapiens) (UniProt P24941)
# [4] = biological target: Casein kinase I isoform delta (Homo sapiens) (UniProt P48730)
# [5] = biological target: Glycogen synthase kinase-3 beta (Homo sapiens) (UniProt P49841)
# [6] = biological target: Mitogen-activated protein kinase 1 (Homo sapiens) (UniProt P28482)
# [7] = biological target: T1, Aurora kinase A (Homo sapiens) (UniProt O14965)
# T1 sequence (whole entry): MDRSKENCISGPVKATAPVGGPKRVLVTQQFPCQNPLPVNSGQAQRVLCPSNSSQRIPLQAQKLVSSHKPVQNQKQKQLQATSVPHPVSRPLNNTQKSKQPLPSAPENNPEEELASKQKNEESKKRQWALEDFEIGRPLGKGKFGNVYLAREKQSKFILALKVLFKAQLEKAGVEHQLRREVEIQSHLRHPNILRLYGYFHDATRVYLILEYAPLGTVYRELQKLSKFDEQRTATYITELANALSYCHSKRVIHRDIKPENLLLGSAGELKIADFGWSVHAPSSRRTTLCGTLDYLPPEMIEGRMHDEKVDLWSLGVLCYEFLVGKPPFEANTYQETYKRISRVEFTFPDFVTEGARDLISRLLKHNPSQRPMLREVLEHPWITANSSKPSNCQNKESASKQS
# [8] = biological target: T2, Transcription intermediary factor 1-alpha (Homo sapiens) (UniProt O15164)
# T2 sequence (whole entry): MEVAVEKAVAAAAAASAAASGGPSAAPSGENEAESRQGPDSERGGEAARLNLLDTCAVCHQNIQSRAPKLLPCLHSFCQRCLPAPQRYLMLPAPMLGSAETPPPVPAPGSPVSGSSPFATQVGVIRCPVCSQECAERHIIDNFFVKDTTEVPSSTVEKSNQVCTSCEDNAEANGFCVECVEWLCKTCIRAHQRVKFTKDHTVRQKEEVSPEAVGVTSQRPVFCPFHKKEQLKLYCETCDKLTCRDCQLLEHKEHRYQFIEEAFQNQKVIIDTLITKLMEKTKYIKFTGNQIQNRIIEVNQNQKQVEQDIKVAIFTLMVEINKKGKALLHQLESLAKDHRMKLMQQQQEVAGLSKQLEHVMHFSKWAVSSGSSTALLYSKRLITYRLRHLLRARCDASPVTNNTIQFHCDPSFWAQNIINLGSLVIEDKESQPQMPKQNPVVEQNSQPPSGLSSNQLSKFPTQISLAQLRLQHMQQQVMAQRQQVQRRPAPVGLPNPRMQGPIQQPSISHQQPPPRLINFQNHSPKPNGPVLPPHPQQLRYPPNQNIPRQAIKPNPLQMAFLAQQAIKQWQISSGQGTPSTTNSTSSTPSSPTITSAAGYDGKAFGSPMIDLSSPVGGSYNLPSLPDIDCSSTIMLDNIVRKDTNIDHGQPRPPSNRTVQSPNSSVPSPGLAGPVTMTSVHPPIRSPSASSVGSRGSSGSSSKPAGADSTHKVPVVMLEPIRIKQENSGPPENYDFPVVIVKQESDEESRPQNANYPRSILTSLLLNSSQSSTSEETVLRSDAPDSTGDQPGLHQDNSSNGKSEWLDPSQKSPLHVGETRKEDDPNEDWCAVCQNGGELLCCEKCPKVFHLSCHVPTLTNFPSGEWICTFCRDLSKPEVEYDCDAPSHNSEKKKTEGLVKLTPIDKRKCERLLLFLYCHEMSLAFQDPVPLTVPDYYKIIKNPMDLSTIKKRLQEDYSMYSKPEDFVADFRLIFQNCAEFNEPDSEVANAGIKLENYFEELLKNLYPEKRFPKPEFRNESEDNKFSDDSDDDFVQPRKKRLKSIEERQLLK
# Casein kinase I isoform delta (Homo sapiens), sequence (P48730 whole entry, looked up, canonical isoform): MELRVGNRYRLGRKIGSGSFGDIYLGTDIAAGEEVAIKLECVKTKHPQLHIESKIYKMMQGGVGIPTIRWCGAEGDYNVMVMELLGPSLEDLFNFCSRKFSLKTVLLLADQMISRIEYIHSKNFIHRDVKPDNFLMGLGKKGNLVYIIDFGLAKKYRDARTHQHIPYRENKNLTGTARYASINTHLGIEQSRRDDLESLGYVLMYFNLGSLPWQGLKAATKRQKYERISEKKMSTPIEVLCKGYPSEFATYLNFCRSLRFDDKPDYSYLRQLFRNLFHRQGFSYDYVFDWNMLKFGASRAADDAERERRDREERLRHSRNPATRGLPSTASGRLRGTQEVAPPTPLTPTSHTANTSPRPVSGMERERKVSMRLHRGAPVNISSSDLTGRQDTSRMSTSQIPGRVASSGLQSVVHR
# Glycogen synthase kinase-3 beta (Homo sapiens), sequence (P49841 whole entry, looked up): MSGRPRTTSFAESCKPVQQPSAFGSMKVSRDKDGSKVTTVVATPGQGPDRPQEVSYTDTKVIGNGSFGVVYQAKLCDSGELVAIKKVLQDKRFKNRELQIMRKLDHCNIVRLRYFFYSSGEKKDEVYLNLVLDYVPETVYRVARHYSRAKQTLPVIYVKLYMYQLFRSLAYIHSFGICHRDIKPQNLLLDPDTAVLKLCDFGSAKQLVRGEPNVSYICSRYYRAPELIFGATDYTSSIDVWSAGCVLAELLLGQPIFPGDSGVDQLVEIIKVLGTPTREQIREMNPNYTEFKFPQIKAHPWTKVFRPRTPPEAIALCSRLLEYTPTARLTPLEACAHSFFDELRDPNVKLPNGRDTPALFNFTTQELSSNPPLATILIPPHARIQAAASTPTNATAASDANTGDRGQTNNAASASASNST
# Mitogen-activated protein kinase 1 (Homo sapiens), sequence (P28482 whole entry): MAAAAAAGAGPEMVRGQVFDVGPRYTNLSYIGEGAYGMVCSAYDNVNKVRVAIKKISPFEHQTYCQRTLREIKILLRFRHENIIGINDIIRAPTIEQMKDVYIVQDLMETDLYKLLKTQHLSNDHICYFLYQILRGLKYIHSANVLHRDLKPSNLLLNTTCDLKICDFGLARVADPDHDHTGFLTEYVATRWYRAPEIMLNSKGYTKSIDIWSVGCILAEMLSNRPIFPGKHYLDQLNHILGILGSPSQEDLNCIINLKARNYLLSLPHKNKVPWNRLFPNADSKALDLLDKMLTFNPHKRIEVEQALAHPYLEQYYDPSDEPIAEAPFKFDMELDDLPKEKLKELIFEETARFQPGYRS
# Tyrosine-protein kinase ABL1 (Homo sapiens), sequence (P00519 whole entry): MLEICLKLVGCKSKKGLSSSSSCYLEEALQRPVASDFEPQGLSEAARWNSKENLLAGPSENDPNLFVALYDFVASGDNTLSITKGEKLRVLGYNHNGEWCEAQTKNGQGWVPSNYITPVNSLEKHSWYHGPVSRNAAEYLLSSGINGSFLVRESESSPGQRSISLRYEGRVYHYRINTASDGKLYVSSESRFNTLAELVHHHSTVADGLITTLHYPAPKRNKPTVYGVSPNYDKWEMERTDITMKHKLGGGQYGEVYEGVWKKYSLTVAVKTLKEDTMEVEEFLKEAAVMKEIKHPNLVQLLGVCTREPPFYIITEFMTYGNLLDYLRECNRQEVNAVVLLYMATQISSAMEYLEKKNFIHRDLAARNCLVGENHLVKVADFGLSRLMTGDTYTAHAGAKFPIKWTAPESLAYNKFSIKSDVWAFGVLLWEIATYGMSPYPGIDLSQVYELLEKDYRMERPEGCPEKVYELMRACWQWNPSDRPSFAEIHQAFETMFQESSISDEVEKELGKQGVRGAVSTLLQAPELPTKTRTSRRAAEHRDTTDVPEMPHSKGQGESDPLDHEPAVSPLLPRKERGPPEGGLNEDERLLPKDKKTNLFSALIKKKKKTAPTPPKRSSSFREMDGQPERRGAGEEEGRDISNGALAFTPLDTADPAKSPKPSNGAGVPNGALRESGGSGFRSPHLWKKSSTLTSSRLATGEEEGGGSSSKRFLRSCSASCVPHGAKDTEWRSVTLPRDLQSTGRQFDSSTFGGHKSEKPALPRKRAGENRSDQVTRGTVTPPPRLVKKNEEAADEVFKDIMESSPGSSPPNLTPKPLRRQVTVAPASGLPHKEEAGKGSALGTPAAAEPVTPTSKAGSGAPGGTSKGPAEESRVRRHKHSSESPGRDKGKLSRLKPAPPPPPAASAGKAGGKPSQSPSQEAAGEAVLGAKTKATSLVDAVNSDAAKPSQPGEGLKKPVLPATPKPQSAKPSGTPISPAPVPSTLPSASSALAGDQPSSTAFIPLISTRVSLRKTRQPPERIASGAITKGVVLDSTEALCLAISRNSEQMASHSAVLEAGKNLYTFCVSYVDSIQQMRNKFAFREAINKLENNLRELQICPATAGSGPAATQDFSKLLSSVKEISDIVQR
compound,measurement,setting,value
Cn1nc(C(C)(C)C)cc1C(=O)NC(Cc1cccc(Cl)c1)C(=O)NCC#N (stereo unspecified),ΔTm,[1],0.37 °C
same,ΔTm,[2],-2.22 °C
same,ΔTm,[3],0.71 °C
same,ΔTm,[4],0.04 °C
same,ΔTm,[5],0.23 °C
same,ΔTm,[6],0.2 °C
same,ΔTm,[7],-1.33 °C
same,ΔTm,[8],0.74 °C
Cc1c(CN2CCC(Nc3ncnc4sc(CC(F)(F)F)cc34)CC2)ccc2[nH]c(C#N)cc12,ΔTm,[1],-0.58 °C
same,ΔTm,[2],0.25 °C
same,ΔTm,[3],-0.04 °C
same,ΔTm,[4],1.22 °C
same,ΔTm,[5],-1.43 °C
same,ΔTm,[6],-1.41 °C
same,ΔTm,[7],-7.15 °C
same,ΔTm,[8],0.71 °C
N#Cc1ccc(-c2csc(NN=C3CCCC3)n2)cc1,ΔTm,[1],1.02 °C
same,ΔTm,[2],-1.71 °C
same,ΔTm,[3],-3.5 °C
same,ΔTm,[4],0.34 °C
same,ΔTm,[5],-3.93 °C
same,ΔTm,[6],-0.09 °C
same,ΔTm,[7],-0.22 °C
same,ΔTm,[8],-1.63 °C
CNC[C@@H](O)COc1ccc(Cl)c(-c2nc(-c3c(C)noc3C)c(C)c(N3CC4(CCN(C(=O)OC)CC4)C3)n2)c1,ΔTm,[1],0.37 °C
same,ΔTm,[2],-2.53 °C
same,ΔTm,[3],0.32 °C
same,ΔTm,[4],0.05 °C
same,ΔTm,[5],-0.26 °C
same,ΔTm,[6],-2.08 °C
same,ΔTm,[7],0.12 °C
same,ΔTm,[8],0.65 °C
COC(=O)c1ccc(CN2CCC(O)(Cn3cnc4c(-c5ccc(CN)cc5)n(C)nc4c3=O)CC2)c(Cl)c1,ΔTm,[1],0.48 °C
same,ΔTm,[2],-3.34 °C
same,ΔTm,[3],-0.1 °C
same,ΔTm,[4],-0.28 °C
same,ΔTm,[5],-0.1 °C
same,ΔTm,[6],0.15 °C
same,ΔTm,[7],-1.56 °C
same,ΔTm,[8],2.14 °C
N#C[C@@H]1C[C@@H]2C[C@@H]2N1C(=O)[C@@H](N)C12CC3CC(CC(O)(C3)C1)C2,ΔTm,[1],0.22 °C
same,ΔTm,[2],0.38 °C
same,ΔTm,[3],0.24 °C
same,ΔTm,[4],-0.14 °C
same,ΔTm,[5],-0.19 °C
same,ΔTm,[6],0.33 °C
same,ΔTm,[7],-2.27 °C
same,ΔTm,[8],1.46 °C
CC(=O)N[C@@H](Cc1ccc(O)cc1)C(=O)N[C@H](C(=O)N[C@@H](C)C(=O)N[C@@H](CC(=O)O)C(=O)COC(=O)c1c(C)cccc1C)C(C)C,ΔTm,[1],0.26 °C
same,ΔTm,[2],-2.81 °C
same,ΔTm,[3],0.14 °C
same,ΔTm,[4],0.17 °C
same,ΔTm,[5],-0.23 °C
same,ΔTm,[6],-0.06 °C
same,ΔTm,[7],-0.54 °C
same,ΔTm,[8],-0.84 °C
Cc1c(F)c(N)cc(C(=O)Nc2cc(-n3cc(C(=O)NCCCN4CCOCC4)nn3)ccc2N2CCN(C)CC2)c1Cl,ΔTm,[1],0.14 °C
same,ΔTm,[2],-3.1 °C
same,ΔTm,[3],0.07 °C
same,ΔTm,[4],0.04 °C
same,ΔTm,[5],-0.82 °C
same,ΔTm,[6],0.14 °C
same,ΔTm,[7],-2.25 °C
same,ΔTm,[8],-0.56 °C
Cc1ccc(F)c2cc(C(=O)N[C@@H]3CCC[C@H](N4CC[C@H](N(C)S(C)(=O)=O)C4)C3)[nH]c12,ΔTm,[1],0.55 °C
same,ΔTm,[2],-1.2 °C
same,ΔTm,[3],0.24 °C
same,ΔTm,[4],0.73 °C
same,ΔTm,[5],-1.31 °C
same,ΔTm,[6],-0.53 °C
same,ΔTm,[7],0.21 °C
same,ΔTm,[8],-1.39 °C
O=C(O)[C@@H]1CCCN(C(=O)n2cnc(-c3ccc(-c4cnc(N5CCOCC5)nc4)cc3)n2)[C@H]1c1ccccc1,ΔTm,[1],0.15 °C
same,ΔTm,[2],-1.06 °C
same,ΔTm,[3],-1.79 °C
same,ΔTm,[4],1.27 °C
same,ΔTm,[5],-3.37 °C
same,ΔTm,[6],0.69 °C
same,ΔTm,[7],-5.07 °C
same,ΔTm,[8],0 °C
CCn1c(=S)[nH]c2cc3c(NCc4ccccc4N4CCC(CO)CC4)ncnc3cc21,ΔTm,[1],0.75 °C
same,ΔTm,[2],4.86 °C
same,ΔTm,[3],-0.14 °C
same,ΔTm,[4],0.33 °C
same,ΔTm,[5],-0.82 °C
same,ΔTm,[6],0.17 °C
same,ΔTm,[7],-1.92 °C
same,ΔTm,[8],-0.23 °C
CNCCN(C)Cc1cn[nH]c1-c1ccc(OC2CC(OCCC3CCOCC3)C2)cc1 (stereo unspecified),ΔTm,[1],0.66 °C
same,ΔTm,[2],-1.82 °C
same,ΔTm,[3],0.43 °C
same,ΔTm,[4],0.19 °C
same,ΔTm,[5],-0.94 °C
same,ΔTm,[6],0.05 °C
same,ΔTm,[7],-0.58 °C
same,ΔTm,[8],-1.33 °C
CCCCCCCCCCCCC/C=C/[C@@H](O)[C@H](CO)NC(=O)CBr,ΔTm,[1],0.2 °C
same,ΔTm,[2],-6.16 °C
same,ΔTm,[3],-4.16 °C
same,ΔTm,[4],-9.74 °C
same,ΔTm,[5],-9.26 °C
same,ΔTm,[6],0.47 °C
same,ΔTm,[7],-14.4 °C
same,ΔTm,[8],-2.18 °C
CCN(CC)S(=O)(=O)c1cc(Nc2nccc(-c3ccnc(-c4ccc(NC(=O)NC)cc4)c3)n2)ccc1Cl,ΔTm,[1],15.6 °C
same,ΔTm,[2],0 °C
same,ΔTm,[3],0 °C
same,ΔTm,[4],0.81 °C
same,ΔTm,[5],24.1 °C
same,ΔTm,[6],0 °C
same,ΔTm,[7],0 °C
same,ΔTm,[8],0 °C
O=C(NCCc1cc(C(=O)NO)no1)c1ccc(Cl)c(Cl)c1,ΔTm,[1],1.11 °C
same,ΔTm,[2],-2.11 °C
same,ΔTm,[3],0.66 °C
same,ΔTm,[4],0.6 °C
same,ΔTm,[5],-1.05 °C
same,ΔTm,[6],0.3 °C
same,ΔTm,[7],-0.59 °C
same,ΔTm,[8],-0.96 °C
O=C(c1ccc2c(ccn2-c2ccc(F)cc2)c1)N1CC(N2CCN(C(=O)c3nccs3)CC2)C1,ΔTm,[1],0.62 °C
same,ΔTm,[2],-3.81 °C
same,ΔTm,[3],-1.22 °C
same,ΔTm,[4],-0.29 °C
same,ΔTm,[5],-1.59 °C
same,ΔTm,[6],0 °C
same,ΔTm,[7],-3.69 °C
same,ΔTm,[8],-0.34 °C
CN(CCOc1ccc(-c2ccc3c(c2)OCO3)cc1C(C)(C)C)CC(=O)O,ΔTm,[1],0.97 °C
same,ΔTm,[2],-3.79 °C
same,ΔTm,[3],-0.18 °C
same,ΔTm,[4],-0.21 °C
same,ΔTm,[5],-0.2 °C
same,ΔTm,[6],0.46 °C
same,ΔTm,[7],-0.74 °C
same,ΔTm,[8],-0.19 °C
CC(C)[C@H](NC(=O)OCc1ccccc1)C(=O)NC(CC(=O)O)C(=O)CF (stereo partly specified),ΔTm,[1],-0.18 °C
same,ΔTm,[2],-3.41 °C
same,ΔTm,[3],-0.73 °C
same,ΔTm,[4],0.1 °C
same,ΔTm,[5],0.35 °C
same,ΔTm,[6],-0.08 °C
same,ΔTm,[7],-2.03 °C
same,ΔTm,[8],-1.64 °C
Cc1ccc(C)c(-n2sc3cc(F)ccc3c2=O)c1,ΔTm,[1],-15.6 °C
same,ΔTm,[2],-11.5 °C
same,ΔTm,[3],-5.52 °C
same,ΔTm,[4],-0.06 °C
same,ΔTm,[5],0 °C
same,ΔTm,[6],-16.1 °C
same,ΔTm,[7],-1.97 °C
same,ΔTm,[8],0 °C
CNc1nccc(CN(CC2CCNCC2)S(=O)(=O)c2ccc(S(=O)(=O)N(Cc3ccc(Cl)cc3)C3CCCC3)cc2)n1,ΔTm,[1],0.85 °C
same,ΔTm,[2],-3.15 °C
same,ΔTm,[3],0.06 °C
same,ΔTm,[4],0.31 °C
same,ΔTm,[5],0.43 °C
same,ΔTm,[6],0.57 °C
same,ΔTm,[7],-2.49 °C
same,ΔTm,[8],-0.52 °C
CCc1nc2c(C)cc(N3CCN(CC(=O)N4CC(O)C4)CC3)cn2c1N(C)c1nc(-c2ccc(F)cc2)c(C#N)s1,ΔTm,[1],0.01 °C
same,ΔTm,[2],2.78 °C
same,ΔTm,[3],0.06 °C
same,ΔTm,[4],0.35 °C
same,ΔTm,[5],-0.27 °C
same,ΔTm,[6],0.06 °C
same,ΔTm,[7],-2.2 °C
same,ΔTm,[8],0.03 °C
O=C(NO)c1cccc(C(=O)NCCc2ccccc2)c1,ΔTm,[1],0.54 °C
same,ΔTm,[2],-1.69 °C
same,ΔTm,[3],1.3 °C
same,ΔTm,[4],0.19 °C
same,ΔTm,[5],-1.53 °C
same,ΔTm,[6],0.15 °C
same,ΔTm,[7],-0.23 °C
same,ΔTm,[8],-1.33 °C

# From ChEMBL document CHEMBL5724796, “Tm Shift (DSF) assay results for EUbOPEN Chemogenomics Library” (2024)
